Laboratory results published in PubChem BioAssay AID1053197 (The Scripps Research Institute Molecular Screening Center, 2014).
Hit rate of the full screen: of about 370,000 compounds, about 2,600 (0.7%) were called active. The sample holds actives, similar compounds and a random draw of the others, so the mix is not that of the screen. A number with no mark means an inactive call.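 Rule for the calls: active = inhibition above a cutoff: mean of compounds within the control limits plus 3 SD of those (cut at about 17% in these data); inactive = the rest.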

molecular target: Sialate O-acetylesterase (Homo sapiens) (UniProt Q9HAT2); assay: blockers of sialate O-acetylesterase activity-probe labeling – biochemical, fluorescence polarization, FP-Rh probe, 1536-well HTS, primary screen (AID 1053197); conditions: SIAE FP-Rh probe binding, at 9.66 µM, stronger effect = higher value;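 note: 0% = plate median of compound wells and 100% = probe without SIAE protein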
Sequence (Q9HAT2 whole entry, looked up): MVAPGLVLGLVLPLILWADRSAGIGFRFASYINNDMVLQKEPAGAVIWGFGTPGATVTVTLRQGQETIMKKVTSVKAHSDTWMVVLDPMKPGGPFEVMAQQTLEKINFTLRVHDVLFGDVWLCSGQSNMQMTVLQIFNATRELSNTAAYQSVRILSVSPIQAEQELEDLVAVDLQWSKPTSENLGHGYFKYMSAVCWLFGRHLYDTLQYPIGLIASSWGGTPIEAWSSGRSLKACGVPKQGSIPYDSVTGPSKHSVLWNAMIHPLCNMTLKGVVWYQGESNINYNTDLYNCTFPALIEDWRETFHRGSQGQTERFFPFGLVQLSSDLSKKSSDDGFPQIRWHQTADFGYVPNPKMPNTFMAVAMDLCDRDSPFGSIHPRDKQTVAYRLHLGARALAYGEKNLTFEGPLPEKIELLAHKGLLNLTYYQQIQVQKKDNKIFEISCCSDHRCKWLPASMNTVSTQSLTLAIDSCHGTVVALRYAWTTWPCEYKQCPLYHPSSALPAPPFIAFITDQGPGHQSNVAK

| SMILES | inhibition |
| --- | --- |
| CCn1c(=S)[nH]c2cc(S(=O)(=O)N3CCOCC3)ccc21 | -1% |
| CC(C)CCNC(=O)C1CCCN(S(=O)(=O)c2ccc(F)cc2)C1 (stereo unspecified) | 23.3% (active) |
| Cc1ccccc1NC(=O)COC(=O)c1ccc(Sc2ncn[nH]2)c([N+](=O)[O-])c1 | 0.99% |
| CC1CCCN(Cc2nc3c(c(=O)n(C)c(=O)n3C)n2CC(=O)c2ccccc2)C1 (stereo unspecified) | 7.4% |
| COc1cccc(N2CCN(CC(=O)N(C)Cc3ccc(F)cc3)CC2)c1 | 1.64% |
| O=C(OC12CCCN(C1)/C(=C/c1cccnc1)C2)C1CCCC1 (stereo unspecified) | 9.64% |
| CCC(=O)N1CCC(C(N)=O)(N2CCCCC2)CC1 | -0.17% |
| COC(=O)C[C@@H]1CC[C@H]2[C@@H](COc3ccc(NS(=O)(=O)CC(F)(F)F)cc3C(=O)N2C)O1 | 8.2% |
| CCn1c(=O)n2n(c1=O)[C@@]1(C=C3CCCC[C@H]32)N=C(NC(=O)c2ccccc2)N(Cc2ccccc2)[C@H]1Cc1ccccc1 | 7.65% |
| Cc1cc(C)n2ncc(C(=O)Nc3ccc4c(c3)OCCO4)c2n1 | 13.6% |
| CCOC(=O)C1=C(c2ccccc2)O/C(=C(/C(=O)OC)C(F)(F)F)S1 | 36% (active) |
| COc1cccc(Cn2cc(COC(=O)Nc3ccc(F)cc3)nn2)c1 | -7.19% |
| CC(C)=CCc1ccc(O)c(=O)cc1C(C)C | 6.87% |
| C=CCN1C(=O)[C@@H](CC(=O)NCCCCc2ccccc2)[C@]2(C(=O)OCC)CCCCC/C=C/12 | -2.6% |
| CCOc1ccc(Nc2nc(Cc3nnc(SCC(=O)c4ccc(C)cc4)o3)cs2)cc1 | 18.2% (active) |
| Fc1ccc2nc(COCc3nc4ccc(F)cc4[nH]3)[nH]c2c1 | -7.18% |
| COC(=O)C1CN(CCc2ccccc2)CCS(=O)(=O)N1Cc1ccc(F)cc1 (stereo unspecified) | 4.17% |
| CCN(CC)C(=O)CC[C@@H]1CC[C@]2(CCCN(S(=O)(=O)C3CCCCC3)C2)O1 | 0.62% |
| Cc1ccccc1CS(=O)(=O)Cc1ccc(C(=O)Nc2ccc(Cl)cc2)o1 | -4.56% |
| CCCCn1c(N)c(N(CCC(C)C)C(=O)c2ccc([N+](=O)[O-])o2)c(=O)[nH]c1=O | 1.61% |
| Cc1cc2ccccc2n1CCNC(=O)COc1ccc2ccccc2c1 | 27.9% (active) |
| Cc1cc2ccccn2c1C(=O)c1cccc(S(=O)(=O)N2CCOCC2)c1 | -6.52% |

| SMILES | inhibition |
| --- | --- |
| COC(=O)CN1C(=O)C(O)=C(C(C)=O)C1c1ccc([N+](=O)[O-])cc1 (stereo unspecified) | -9.46% |
| CN(CC(=O)Nc1cccc(F)c1)CC(=O)Nc1cccc([N+](=O)[O-])c1 | 21.2% (active) |
| O=C(NCc1ccc(Cl)cc1)C1CCCN(c2nc3ccccc3o2)C1 (stereo unspecified) | 1.99% |
| CC(NCc1cccs1)C(=O)Nc1cc(Cl)cc(Cl)c1 (stereo unspecified) | 8.74% |
| Cc1cc(=O)[nH]c(SCC(=O)Nc2ccc(Cl)cc2C)n1 | 1.99% |
| CCOc1ccc2nc(NC(=O)CSc3nc4c(c(=O)n(C)c(=O)n4C)n3CC)sc2c1 | -3.15% |
| CCOC(=O)C1=C(C)NC(SC)=NC1c1ccccc1 (stereo unspecified) | 5.58% |
| Cc1ccnc(NS(=O)(=O)c2ccc(NC(=O)c3oc4ccccc4c3C)cc2)n1 | -5.42% |
| CCOc1cc(C(=O)O)ccc1OCCOc1ccccc1 | -4.46% |
| COc1ccc(S[C@]2(C(=O)N(C)C)CC(=O)N(c3ccc(OC)cc3)[C@@H]2c2ccc(OC)cc2)cc1 | -0.86% |
| CCOC(=O)c1c(C)nn(-c2ncccc2NC(=O)CCC(=O)O)c1C | 19.8% (active) |
| CCC(C)c1ccc(O)c(/C=N/O)c1 (stereo unspecified) | 23.1% (active) |
| COCCNC(=O)Nc1ccc2nc(-c3ccco3)c(-c3ccco3)nc2c1 | 37.3% (active) |
| CCOc1ccc(Cn2c(SCCCCC#N)nc3c2c(=O)n(C)c(=O)n3C)cc1OCC | 25.8% (active) |
| NC(=O)Cc1ccc2sc(-c3ccccc3)nc2c1 | 5.29% |
| Cc1cccc(N2C(=O)SC(N(CC(=O)O)c3cccc(C)c3)C2=O)c1 (stereo unspecified) | 1.65% |
| C#CCN([C@H](C(=O)OC)C(C)CC)S(=O)(=O)c1ccccc1Br (stereo partly specified) | -0.84% |
| CC1CC(C)CN(C/C=C/c2ccccc2[N+](=O)[O-])C1 (stereo unspecified) | 2.91% |
| Cc1ccc(-c2csc(NCCc3nc4cc(Cl)c(Cl)cc4n3CCOCCO)n2)cc1 | 1.85% |
| COCC(=O)N[C@@H]1C[C@@H]2O[C@@H](CO)CC[C@@H]2O[C@@H]1CCc1ccc(-c2ccccc2)cc1 | 2.31% |
| COc1ccc2c(c1)CN1CN(CCc3ccccc3)S(=O)(=O)CC21 (stereo unspecified) | -7.42% |
| COC(=O)C1CN(CCc2ccccc2)CCS(=O)(=O)N1Cc1cccc(Cl)c1 (stereo unspecified) | -0.76% |

| SMILES | inhibition |
| --- | --- |
| COc1ccc(NS(=O)(=O)c2ccc(N3CCOCC3)c(NC(=O)c3ccccc3Br)c2)cc1 | -4.27% |
| Cc1cccc(N2C(=O)SC(SC(=Nc3ccccc3)Nc3ccccc3)C2=O)c1 (stereo unspecified) | 18.1% (active) |
| CCOC(=O)[C@]12CCCC=C1N(Cc1ccc(OC)cc1)C(=O)[C@@H]2CC(=O)NCc1cccs1 | 0.94% |
| CS(=O)(=O)N(CC(=O)Nc1ccc(F)cc1F)c1cccc([N+](=O)[O-])c1 | 5.36% |
| Oc1ccc2ccc3cccc[n+]3c2c1 | 17.1% (active) |
| O=C(Nc1cccc(Cl)c1N1CCOCC1)c1cccnc1 | -7.61% |
| CCOC(=O)C1=C(O)/C(=C/c2ccc(OCC(=O)Nc3ccc(C)cc3)cc2)N=C1C | -21.7% |
| C#CCCN([C@H](C(=O)OC)C(C)C)S(=O)(=O)c1ccc(F)cc1Br | 0.24% |
| CCOC(=O)[C@]12CCCCC/C=C\1N(Cc1ccc(OC)cc1)C(=O)[C@H]2CC(=O)N1CCOCC1 | -1.12% |
| CCN(C(=O)COC(=O)C1CCN(S(=O)(=O)c2ccc(C)c(C)c2)CC1)C1CCS(=O)(=O)C1 (stereo unspecified) | 26.2% (active) |
| CCOC(=O)c1cccc(NC(=O)CN(C)S(=O)(=O)c2ccc(-c3cocn3)s2)c1 | 2.17% |
| CC1CCCCC1NC(=O)/C(C#N)=C/C=C/c1ccccc1[N+](=O)[O-] (stereo unspecified) | 17.2% (active) |
| COc1cc(OC)cc(C(=O)NCC(=O)N2CCCCCCC2)c1 | 0.93% |
| CCCCC(CC)CNC(=O)C(=O)C1C(=O)Nc2ccccc21 (stereo unspecified) | 4.38% |
| CCn1c(=O)n(CC)c2cc(N3CCCC3)c(NC(=O)c3ccccc3Br)cc21 | 17.9% (active) |
| O=C(Nc1cc(F)cc(F)c1)OC1CCC12CCC(c1ccccc1)CC2 (stereo unspecified) | -17% |
| CC(C)/C=N/NC(=O)c1cc(Br)ccc1O | 19.5% (active) |
| COc1ccc(C2NC(=O)C(=O)/C2=C(\O)c2ccc(Cl)cc2)cc1OC (stereo unspecified) | 0.15% |
| COc1ccccc1C(=O)NC1CCCCN(C(C)C)C1=O (stereo unspecified) | 0.76% |
| COc1ccccc1N1CCN(c2ccc([N+](=O)[O-])nc2)CC1 | 3.93% |
| COC(=O)[C@]12C[C@H](CC(=O)NCCc3ccccc3OC)C(=O)N(Cc3ccco3)C1=C[C@H](C(C)C)O[C@@H]2C1CC1 | 0.34% |
| CCN(CC)C(=O)CC[C@H]1CC[C@]2(CCCN(Cc3ccc(Cl)cc3)C2)O1 | -1% |

| SMILES | inhibition |
| --- | --- |
| Cc1ccc2c(c1)C1CN(C)CCC1N2C(=S)Nc1ccc(Cl)cc1Cl (stereo unspecified) | -1.14% |
| N[C@@H](Cc1ccccc1)C(=O)N1CCC[C@@H]1C(=O)N1CCC2CCN(S(=O)(=O)c3ccccc3)CC21 (stereo partly specified) | 1.02% |
| O=C(c1cccc(C(F)(F)F)c1)N1CC[C@H]2[C@H](CCCN2Cc2cc(F)cc(F)c2)C1 | 1.24% |
| O=C(CSc1nc2c(c(=O)[nH]1)CCCC2)N1CCCCC1 | 1.16% |
| CCCCN1CCN(C(=O)c2ccc3c(c2)NC(=O)C(C)(C)O3)CC1 | -0.65% |
| Cc1[nH]c2ccccc2c1C(=O)CN1CC(C)CC(C)C1 (stereo unspecified) | -1.61% |
| CCN(/N=C/c1ccc(N(C)C)cc1)c1nc2ccccc2[nH]1 | 4.94% |
| c1ccc(CNCc2ccc(CNCc3ccccc3)cc2)cc1 | -0.12% |
| COc1ccc(C(=O)OCCN2CCN(C3CN(Cc4cn(Cc5ccccc5F)nn4)S(=O)(=O)C3)CC2)cc1OC (stereo unspecified) | 3.42% |
| COC(=O)c1c(C(=O)OC)c2n(c1C)CCS2 | -0.54% |
| CN(C)Cc1cn(-c2ccc(-c3noc4c3C(=O)N(CC(=O)N3CCOCC3)CC4)cc2)nn1 | -2.28% |
| O=C(O)c1ccccc1N=N/C(=N/Nc1cc(S(=O)(=O)O)ccc1O)c1ccccc1 | 28.9% (active) |
| COC(=O)[C@]12C[C@H](CC(=O)NCc3ccccc3)C(=O)N(Cc3ccccc3)C1=C[C@H](COCc1ccccc1)O[C@@H]2C | -4.26% |
| COC(=O)c1cccc(Cn2ccc3ccc(-c4ccc5ccn(C(=O)c6ccccc6C)c5c4)cc32)c1 | 12.8% |
| C=CCN(C)CC#Cc1ccccc1 | 1.7% |
| CC(=O)N1CCc2cc(S(=O)(=O)NCCC(=O)N3CCCC3)ccc21 | -1.37% |
| COc1ccc(C(=O)CSc2nnc(-c3cnccn3)n2-c2ccc(C)cc2)cc1 | 4.14% |
| Nn1c(SCC(=O)N2c3ccccc3Sc3ccccc32)nnc1-c1n[nH]c2c1CCC2 | -8.15% |
| Cc1ccc(Cn2cc(CN3[C@@H](CC(C)C)COc4ccc(Cl)cc4S3(=O)=O)nn2)cc1 | 1.1% |
| O=C(CSc1nnc(-c2ccccc2)n1Cc1ccco1)Nc1ccccc1-c1ccccc1 | -6.96% |
